Experimental data taken from PubChem BioAssay (NCI).
This is part of a sample that, as a whole, favours compounds with a hit. Of some 83,000 tested, about 20% had one in any assay.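 Results are percent growth after 48 hours of single-concentration exposure. 100 means growth as in untreated cells, lower positive values show inhibition; negative values down to -100 show cell death.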 Unmarked numbers belong to inactive results. Calls of active or inactive are those of the source. How the source made its calls: active means growth percent below 10; inactive means the rest.

Test system: SN12C renal
Assay: NCI-60 one-dose screen, 48 h (100 = growth as untreated, 0 = no growth, -100 = all killed)
Details: 10 µM unless noted

| Compound | growth [%] |
| --- | --- |
| COc1cc(/C=N/NC(=S)NNC(=S)NC2CCCCC2)cc(OC)c1OC | 87.8 |
| COc1ccc2[nH]c(-c3ccc(Cl)cc3)cc(=O)c2c1 | 93.6 |
| Cc1cc(N(CCCNc2ccnc3cc(Cl)ccc23)Cc2ccco2)nc(Cl)n1 | 58.8 |

Test system: UO-31 renal
Assay: as above
Details: 10 µM unless noted

| Compound | growth |
| --- | --- |
| COc1cc2c3c(c4c5ccccc5[nH]c4c2c(OC)c1OC)C(=O)N(O)C3=O | 10% |
| Cc1cc2nc3c4cc(O)ccc4n(CCN(C)C)c3nc2cc1C | -37.5% (active) |
| Cc1csc(Nc2nc(-c3ccc(Cl)cc3)nc(C(Cl)(Cl)Cl)n2)n1 | 84.8% |
| Cc1cc(C)nc(NC(N)=NCCc2ccccc2)n1 | 69.2% |
| COc1cc(-c2c(C#N)c(-c3cccs3)nc3c2c(-c2ccccc2)nn3-c2ccccc2)ccc1O | 89.1% |
| CN1CCN(c2ccc3nc(-c4[nH]ncc4Nc4ncnc5c4OCCCN5)[nH]c3c2)CC1 | -77.3% (active) |
| COC(=O)[C@]12CC[C@@H](C)[C@H](C)[C@@H]1C1=CC[C@@H]3[C@@]4(C)C[C@@H](O)[C@H](O)[C@@](C)(CO)C4=CC[C@@]3(C)[C@]1(C)CC2 | -48.9% (active) |
| O=C(NO)c1ccc(Cn2c(=O)n(-c3ccccc3)c(=O)c3ccccc32)cc1 | 50.5% |
| COC(=O)[C@]12CC[C@@H](C)[C@H](C)[C@@H]1C1=CC(=O)[C@@H]3[C@@]4(C)C[C@@H](O)[C@H](O)[C@@]5(C)COC(=C45)C[C@@]3(C)[C@]1(C)CC2 | 65.8% |
| Cn1cc(-c2csc(-c3cn(CCN)c4ccc(F)cc34)n2)c2cccnc21 | 58.3% |
